40 compounds from PubChem BioAssay (Tox21) can be followed below.

The structures appear in SMILES notation. Several values for one entry are separate records, joined by “and”; a condition that tells them apart may be missing. Equal values may be shown once. Results filed as inconclusive are left out. Values without a mark were called inactive. Activity calls are given as the source filed them. The call rests on the fitted dose curve.
On the % scale 0 is the no-effect control and ±100 the full control effect; potency means the concentration at half of the fitted maximal effect.

A short description of this assay: qHTS assay for small molecule agonists of the p53 signaling pathway (AID 651631). Further: nearly all actives have a fitted effect of over 15% in size. Particulars: HCT-116 p53RE-bla reporter, beta-lactamase FRET ratio, 16 h; series mostly up to 73.3 µM; activation: at the top concentration. From the text:
U.S. Tox21 Program National Center for Advancing Translational Sciences [NCATS] NIH Chemical Genomics Center [NCGC] U.S. Environmental Protection Agency [EPA] National Institutes of Environmental Health Sciences [NIEHS] National Toxicology Program [NTP] U.S. Food and Drug Administration [FDA] Tox21 Assay Overview: p53, a tumor suppressor protein, is activated following cellular insult, including DNA damage and other cellular stresses. The activation of p53 regulates cell fate by inducing DNA repair, cell cycle arrest, apoptosis, or cellular senescence. The activation of p53, therefore, is a good indicator of DNA damage and other cellular stresses. The CellSensor p53RE-bla HCT-116 cell line (Invitrogen) contains a stably integrated beta-lactamase reporter gene under control of the p53 response elements. The activation of the reporter gene under culture conditions can be detected by fluorescence intensity. This cell line was used to screen the Tox21 compound library in a 1536-well plate format and to identify agonists that activate the p53 signaling pathway.
Tox21 Assay Protocol Summary: The p53RE-bla cells were dispensed at 4,000 cells/5 ul/well in 1536-well black wall/clear bottom plates using a Multidrop dispenser. After the assay plates were incubated at a 37 C/5% CO2 incubator for 5 hours, 23 nL of compounds dissolved in DMSO, positive controls or DMSO only was transferred to the assay plate by a pin tool. The plates were incubated at 37 C for 16 hours. After 1 uL of LiveBLAzerTM B/G FRET substrate was added using a Flying Reagent Dispenser, the plates were incubated at room temperature for 2 hours, and fluorescence intensity was measured by an Envision plate reader.
Background: Quantitative high-throughput screening tests each substance at several concentrations.
Regarding `Cc1c(Nc2ncccc2C(=O)O)cccc1C(F)(F)F`, the “activation” value was 7.58% [at 34.7 µM]. Same read-out and setting: next, `CC(C)=CCCC(C)C=O` (stereo not given): -0.778%. `Nc1cccc2c(=O)[nH][nH]c(=O)c12`: the “activation” value is -1.18% [at 95.1 µM]. Turning to `COc1cc(CNC(=O)CCCC/C=C/C(C)C)ccc1O`, the Potency result is “inactive”. For the compound `C=CCCC`, the “activation” value was -3.13% [at 95.1 µM].

For `CC(CN=Cc1ccccc1O)N=Cc1ccccc1O` (stereo not given), the “activation” value is -0.77%. On the same count and under the same terms, the value for `COc1ccc(C(=O)Nc2ccccc2)cc1[N+](=O)[O-]` was 1.93% [at 95.1 µM]; that for `c1ccc(CCNc2nc(-c3ccccc3)cs2)cc1` was -3.07%. On the same count and under the same terms, the value for `O=C(O)c1ccccc1[N+](=O)[O-]` was 3.79%. Same read-out and setting: next, `Cc1c(N=C=O)cccc1N=C=O`: 0.993% [at 95.1 µM].

Take `CCCCCCCCCCCC(=O)OCC`: the “activation” value is -3.9%.

Turning to `O=C(c1ccc(Cl)cc1)c1ccc(Cl)cc1`, the “activation” value was 0.283%. For `COc1cccc([C@H](O)C2CCN(CCc3ccc(F)cc3)CC2)c1OC`, the “activation” value is -1.97%.

For the compound `CCCCCCC/C=C/C=O`, the “activation” value was -0.712%. Still for that read-out and setting: the value for `CCCCCCCCCCCCCCCCN` was 1.35%.

In the case of `C/C(=C\C(C)CC(C)CC(C)C)C1CC(=O)OC1=O` (stereo not given), the “activation” value is -2.29%.

In the case of `O=c1[nH][nH]c2ccccc12`, the “activation” value was -5.18% [at 95.1 µM]. Still for that read-out and setting: the value for `CCOc1ccccc1O` was -1.6%; that for `Oc1ccc(CCNCCCCCCNCCc2ccccc2)cc1O` was -3.34%; that for `CCC(=O)O[C@@H]1C[C@H]2CC[C@]1(C)C2(C)C` was -0.28%.

For the compound `CCN(CCCCOC(=O)c1ccc(OC)c(OC)c1)C(C)Cc1ccc(OC)cc1` (stereo not given), the “activation” value was -2.25% [at 34.7 µM]. As to `CC1=CC(=C(c2ccc(N)cc2)c2ccc(N)cc2)C=CC1=N`, the activation is -1.72% [at 8.3 µM]. For `C=C[Si]1(C)O[Si](C)(C=C)O[Si](C)(C=C)O[Si](C)(C=C)O1` (stereo not given), the “activation” value was -2.09%. With `CC(C)C[C@H](NC(=O)[C@H](Cc1ccccc1)NC(=O)c1cnccn1)B(O)O`, the Potency is 15 nM (active) and 9.4 nM (active). Consider `O=C(O)c1cc(C(=O)O)c(C(=O)O)cc1C(=O)O`, for which the “activation” value was -1.07%. Consider `O=Cc1ccc([N+](=O)[O-])cc1`, for which the “activation” value was -2.9% [at 95.1 µM]. As to `CCOC(=O)CC(O)(CC(=O)OCC)C(=O)OCC`, the “activation” value is -3.46%.

Turning to `CCC(CC)C(=O)O`, the “activation” value was 0.5%. The same measure, in the same setting: next, `C=C[Si](OCC)(OCC)OCC`: -0.264%; `CC(C)CCCCCCCOC(=O)c1ccc(C(=O)OCCCCCCCC(C)C)c(C(=O)OCCCCCCCC(C)C)c1`: -3.19%. On the same count and under the same terms, the value for `O=C(OC1C[C@H]2CC[C@@H](C1)[N+]21CCCC1)C(O)(c1ccccc1)c1ccccc1` (stereo not given in full) was -4.03%; that for `COC(=O)C(C)(C)C` was -2.13% [at 95.1 µM]; that for `O=S(=O)(O)c1cc(Cl)c(Cl)cc1Cl` was -1.97%.

In the case of `CC(=O)c1cccnc1`, the “activation” value is 1.2%. `CCCC(=O)OCCC(C)C`: the “activation” value is -2.96%. For the compound `O=C1c2ccccc2C(=O)C1c1ccc2ccccc2n1`, the “activation” value is 2.75%. The same measure, in the same setting: the value for `CCCCOC(=O)C(C)Oc1ccc(Oc2ccc(C(F)(F)F)cn2)cc1` (stereo not given) was -2.93%. In the case of `O=C(OCCOCCOCCOC(=O)c1ccccc1)c1ccccc1`, the “activation” value was -0.815%.

`CCc1ccc2c(c1)C(=O)c1ccccc1C2=O`: the “activation” value is -1.63%. On the same count and under the same terms, next, `C[C@]12CCC(=O)C=C1[C@@H]1C[C@@H]1[C@H]1[C@@H]3[C@@H]4C[C@@H]4[C@@]4(CCC(=O)O4)[C@@]3(C)CC[C@@H]12`: -5.01%.
